Screen size: about 300,000 compounds; about 2,400 (0.8%) were called active.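 The calls were made as follows: active = Every replicate reaches about 75%, or at least half do and their mean reaches it too (limit read from the data); inconclusive = At least half of replicates reach the limit but their mean does not; inactive = Under half of replicates reach the limit.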 What follows is part of a selection rich in actives, with near analogues and random picks from the rest.
test: INS-1E beta cell survival under cytokines – luminescence, primary screen (AID 435005); conditions: INS-1E cytokine-induced death, ATP luminescence, 48 h; stronger effect = higher value; percent of positive-control rescue, neutral wells zero; concentration not given here;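 also: 0% = cytokine-treated negative control wells and 100% = positive control rescue; higher means more ATP so stronger rescue from cytokine killing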

| Compound | protection from apoptosis |
| --- | --- |
| c1ccc(CN2CCC(N=C3NN=C(c4ccc5c(c4)OCCO5)CS3)CC2)cc1 | -0.528% (inactive) |
| CCc1sc(C(=O)N2CCN(CC(=O)Nc3cccc(F)c3)CC2)cc1C | -5.03% (inactive) |
| COc1ccccc1-c1oc2ccccc2c1C#CCCCCO | -5.68% (inactive) |
| C=CC(COCc1ccccc1)N(CC(=O)OC)S(=O)(=O)c1cc(Br)ccc1OC (stereo unspecified) | 1.07% (inactive) |
| CC1O[C@H](OC2C(COC3OC(CO)C(O)[C@H](O)C3O)OC(OC3CC[C@]4(C)C(CC[C@@]5(C)[C@@H]4C=C[C@]46OC[C@@]7(CCC(C)(C)C[C@H]74)C(O)C[C@@]56C)C3(C)C)C(O)C2O)C(O)C(O)C1O (stereo partly specified) | -6.92% (inactive) |
| COc1ccc(Sc2nc(-c3ccccc3)ncc2OC)cc1 | -2.84% (inactive) |
| CCCCCCc1ccc(O)cc1O | -5.91% (inactive) |
| CC1(C)CC[C@@]2(C(=O)O)C(C1)C1=CCC3[C@@]4(C)CC[C@H](O)C(C)(C)C4CC[C@@]3(C)[C@]1(C)C[C@H]2O (stereo partly specified) | 22.4% (inactive) |
| COc1ccc(NC(=O)/C(Cl)=C(/Cl)S(=O)Cc2ccc(C)cc2)cn1 (stereo unspecified) | 106% (active) |
| O=[N+]([O-])/C=C/c1ccc2c(ccn2Cc2ccccc2)c1 | 102% (active) |
| Cc1nc(C)c(-c2csc(NCCc3ccccc3)n2)s1 | 78.4% (active) |
| CCOC(=O)c1cnc(-n2nc(C)cc2C)nc1Nc1cccc(C(C)=O)c1 | 8.92% (inactive) |
| CCC(=O)NC(Nc1nc2ccc(C)cc2s1)(C(=O)OC)C(F)(F)F (stereo unspecified) | -2.12% (inactive) |
| CCOc1ccc(-n2c(O)c(/C=N/c3ccnn3Cc3ccncc3)c3ccccc3c2=O)cc1 | -6.16% (inactive) |
| CCOC(=O)c1ccc(NC(=O)Cn2nnc(-c3ccc(C)cc3)n2)cc1 | 3.31% (inactive) |
| CCC(CO)Oc1cc(NC(=O)c2cccc(F)c2)c2ncn(C(C)C)c2c1 (stereo unspecified) | -0.224% (inactive) |
| Cc1cc(N/N=C\c2ccc(Br)cc2)nc(-n2nc(C)cc2C)n1 | 101% (active) |
| Cc1cc2nc(-c3ccc(NC(=O)c4cccnc4)cc3)oc2cc1C | 104% (active) |
| COc1cc2nc(Cl)nc(NCCO)c2cc1OC | -1.61% (inactive) |
| COc1ccccc1C(=O)OCC(=O)Nc1cccc(S(=O)(=O)NC2=NCCCCC2)c1 | -2.64% (inactive) |
| N#Cc1cc([N+](=O)[O-])ccc1NC(=O)COC(=O)c1cnccn1 | -1.22% (inactive) |

| Compound | protection from apoptosis |
| --- | --- |
| COc1cc(/C=N/NC(=O)c2ccoc2C)ccc1OCCN1CCCCC1 | -1.12% (inactive) |
| Nc1nonc1-n1nnc(C(=O)N/N=C\c2ccncc2)c1CN1CCCCC1 | -8.98% (inactive) |
| CN(C)S(=O)(=O)c1cccc(NC(=O)COc2ccc3ccccc3c2)c1 | -1.11% (inactive) |
| CC(Sc1nnc(C2CC2)n1C1CC1)C(=O)Nc1ccc(C(N)=O)cc1 (stereo unspecified) | -0.98% (inactive) |
| Cc1ccc(SCc2c(C(=O)N/N=C/C3CC=CCC3)nnn2-c2nonc2N)cc1 (stereo unspecified) | -2.44% (inactive) |
| C=C(C)C(=O)O[C@H]1C/C(C)=C\C(=O)/C=C(\C)[C@H](O)[C@@H]2OC(=O)C(=C)[C@@H]21 | 96.8% (active) |
| CCCSc1ccc([C@H]2N[C@@](Cc3ccccc3)(C(=O)OC)[C@H]3C(=O)N(C)C(=O)[C@@H]23)cc1 | -4.97% (inactive) |
| Cc1ccc(CNC(=O)COc2ccc(S(=O)(=O)NC(C)C)cc2)cc1 | -8.98% (inactive) |
| CC(C)CC1NC(=O)c2cc(Cl)ccc2-n2c1nc1ccccc1c2=O (stereo unspecified) | -3.6% (inactive) |
| CC(C)c1ccc(Cc2nnc(NCCCO)[nH]c2=O)cc1 | -1.74% (inactive) |
| O=C(CC(O)(C(F)(F)F)C(F)(F)F)Nc1ccc(Cl)c(Cl)c1 | 105% (active) |
| COc1ccc(C(=O)NCC(=O)N/N=C/c2ccc([N+](=O)[O-])s2)cc1OC | 91.3% (active) |
| CC(C)n1cnc2c(NCc3ccccc3)cc(OCC3CCN(C)CC3)cc21 | -8.55% (inactive) |
| COc1cccc(CNCCc2c[nH]c3ccccc23)c1OCc1ccccc1F | 82.8% (active) |
| CC(OC(=O)c1cc2ccccc2[nH]1)C(=O)N(C)c1ccccc1 (stereo unspecified) | -1.05% (inactive) |
| CCCCNc1c(-c2ccc(OC)c(Sc3ccc(OC)cc3)c2)nc2ccc(Cl)cn12 | 16.9% (inactive) |
| Cc1[nH]n(-c2ccc([N+](=O)[O-])cc2)c(=O)c1C=NCCN1CCN(C(=O)c2ccccc2F)CC1 | 48.6% (inactive) |
| CCN(CC)c1ccc(/C=N/Nc2nc(C)cc(C)n2)c(O)c1 | 81.7% (active) |
| Cc1cccc(-c2nc(Nc3ccc(O)cc3)c3ccccc3n2)c1 | -3.47% (inactive) |
| Nn1c(SCC(=O)NC2CCCc3ccccc32)nnc1C1CC1 (stereo unspecified) | -5.42% (inactive) |
| CCOC(=O)C1=C(CN2CCCCCC2)NC(=O)NC1c1cccc([N+](=O)[O-])c1 (stereo unspecified) | -5.34% (inactive) |

| Compound | protection from apoptosis |
| --- | --- |
| CCOc1ccc(NC(=O)CCC(=O)N/N=C/c2ccc([N+](=O)[O-])s2)cc1 | -9.66% (inactive) |
| C=CCC[C@@H](Cc1ccc(F)cc1)C(=O)OC[C@@H](C)NC(=O)[C@H](CC=C)CC(=O)N(CCO)Cc1ccccc1 | -3.2% (inactive) |
| CC(OC(=O)c1c(F)cccc1F)C(=O)NCCC1=CCCCC1 (stereo unspecified) | -3.37% (inactive) |
| O=C(COC(=O)c1ccc(F)cc1)NCC1COc2ccccc2O1 (stereo unspecified) | -5.32% (inactive) |
| CCc1ccc(-c2nn(-c3ccccc3)cc2CSC(=N)N)cc1 | 89.4% (active) |
| O=C(COc1ccc([N+](=O)[O-])cc1Cl)Nc1ccc2[nH]c(=O)[nH]c2c1 | -0.613% (inactive) |
| CCn1nnc2cc(C(=O)Nc3ccc(C(=O)OC(C)C)cc3)ccc21 | 1.63% (inactive) |
| CN(CCc1ccccn1)C(=O)c1ccc(OC2CCN(Cc3ccccn3)CC2)cc1 | 0.235% (inactive) |
| COc1cnc(-c2ccccn2)nc1Oc1ccc(C(C)(C)C)cc1 | 97.3% (active) |
| Cc1ccc(N2C(=O)N3[C@@H]4c5ccccc5OC[C@@H]4[C@@H](c4ccccc4)[C@@]3(C)C2=O)cc1 | -1.96% (inactive) |
| COc1ccc(C)cc1NC(=O)c1cc(-c2ccccc2)nc2c1cnn2C(C)C | 15.6% (inactive) |
| Cc1nn(-c2ccccc2)c(C)c1NC(=O)COc1ccc(Cl)cc1Cl | 0.164% (inactive) |
| c1ccc2c(CCN3CCNC[C@H]3Cc3cccc4ccccc34)cccc2c1 | 1.24% (inactive) |
| COc1ccc(OCCCC(=O)Nc2cccc(S(=O)(=O)N3CCCCCC3)c2)cc1 | -3.4% (inactive) |
| CSc1ncc(Sc2ccccc2)c(C(=O)O)n1 | -2.15% (inactive) |
| COc1ccc(N(C(=O)c2cccnc2)S(=O)(=O)c2ccc(OC)c(OC)c2)cc1 | -3.31% (inactive) |
| CN(CC(=O)Nc1ccc(Cl)cc1)CC(=O)Nc1cccc2ccccc12 | 0.976% (inactive) |
| CCc1ccc(-n2c(SCc3cc(=O)n4cc(Br)ccc4n3)nc3[nH]ncc3c2=O)cc1 | 16.3% (inactive) |
| Cc1c(CC(=O)NCCCCCC(=O)O)c(=O)oc2cc3occ(-c4ccccc4)c3cc12 | -7.43% (inactive) |
| C#CCOCCOCCOCCNc1nc(N2CCN(C(=O)[C@H](CO)n3cc([C@@H](N)C(C)C)nn3)CC2)nc(N2CCN(C(=O)[C@H](CCC(=O)O)n3cc([C@@H](N)[C@H](C)CC)nn3)CC2)n1 | -6.94% (inactive) |
| COc1ccc2nc3n(c(=O)c2c1)-c1ccc(Cl)cc1C(=O)NC3Cc1ccccc1 (stereo unspecified) | 5.15% (inactive) |

| Compound | protection from apoptosis |
| --- | --- |
| CC(=O)Nc1ccc(S(=O)(=O)Nc2ccc(N3CCCCC3)cc2)cc1 | 119% (active) |
| O=C(CN1C(=O)NC2(CCCCCC2)C1=O)Nc1ccc([N+](=O)[O-])cc1 | 0.997% (inactive) |
| COc1ccc(CCNC(=O)COC(=O)C2CC2C)cc1 (stereo unspecified) | 0.884% (inactive) |
| Oc1ccc(/C=N/NC2=NCCCCC2)c(O)c1 | -2.33% (inactive) |
| COc1cccc(/C=N/Nc2ccc(Cl)nn2)c1 | 0.496% (inactive) |
| O=C(NCCc1ccccc1)C1CCN(S(=O)(=O)c2ccc(Br)s2)CC1 | 2.68% (inactive) |
| O=C(Nc1cc(S(=O)(=O)Nc2ccc(Cl)cc2)ccc1O)c1ccc(F)cc1F | 3.17% (inactive) |
| COc1ccc(S(=O)(=O)N(C)C[C@@H]2Oc3ccc(NC(=O)Nc4c(C)noc4C)cc3C(=O)N([C@H](C)CO)C[C@@H]2C)cc1 | 4.1% (inactive) |
| CCC(CO)Oc1cc(NC(=O)c2ccc(Cl)cc2)c2ncn(C(C)C)c2c1 (stereo unspecified) | 2.88% (inactive) |
| CCN1/C(=C\c2ccc3ccccc3[n+]2CC)Sc2cc(C)ccc21 | 106% (active) |
| COc1ccc(C(=O)O)cc1S(=O)(=O)NC1CCN(Cc2ccccc2)CC1 | -4.08% (inactive) |
| Cc1cc(C(=O)N/N=C/c2ccccn2)c2ccccc2n1 | -6.79% (inactive) |
| O=C1NC(Cc2ccc(O)cc2)c2nc3ccc(Cl)cc3c(=O)n2-c2ccccc21 (stereo unspecified) | -3.47% (inactive) |
| O=C(Nc1nc2ccc([N+](=O)[O-])cc2s1)c1ccc(S(=O)(=O)N2CCCc3ccccc32)cc1 | 113% (active) |
| CCOc1cc2ccccc2cc1C(=O)Nc1ccccn1 | -5.78% (inactive) |
| COc1ccc(C(=O)COC(=O)c2ccc([N+](=O)[O-])s2)cc1OC | 4.99% (inactive) |
| CC(=O)Nc1ccc(S(=O)(=O)NCCC(=O)N2CCN(c3ccccc3Cl)CC2)cc1 | 4.22% (inactive) |
| COc1ccc(C2(c3ccc(OC)cc3)NC(=O)N(CC(=O)Nc3cc(C)on3)C2=O)cc1 | -3.35% (inactive) |
